Measurements: ChEMBL document CHEMBL1157539, “Thousands of chemical starting points for antimalarial lead identification” (Nature, 2010)

The compounds below were run on HepG2 (assay: GSK_TCMDC: Percent inhibition of human HepG2 cell line. Test compounds present at 10uM.).
Assay type: functional

Structure (SMILES) | Inhibition [%]
Cc1cc(OCC2CCN(c3ccc(C(=O)NC4CC4)cn3)CC2)ccc1F | 6
CCN(CC)CC(O)c1cc(-c2ccc(C)cc2)nc2c(C)cc(C)cc12.Cl (centres undefined) | 3
Fc1ccc(Nc2ccnc3cc(-c4ccc(CN5CCOCC5)o4)ccc23)c(Cl)c1 | 42
O=CO.O=S1(=O)NCc2ccc(Nc3nccc(Nc4ccc5c(cnn5Cc5ccccc5)c4)n3)cc21 | 0
N#Cc1c(N2CCCCCC2)nc(N)c2c(N)nc3c(c12)CC(=O)N3c1ccc(F)cc1 | 0
O=C(Nc1cccnc1)c1cn(-c2ccccc2)nc1-c1cccs1 | 3
CN1CCc2cc(NS(=O)(=O)c3ccc(-c4ccc(Cl)cc4)cc3)c(OCCCN3CCCCC3)cc2CC1.Cl | 91
N#Cc1ccc(N[C@@H](CC2CCCCC2)C(=O)Nc2ccc(-c3ccccc3)cc2)c2ccccc12.O=C(O)C(F)(F)F | 34
COc1cccc(N(CCCN2C(=O)c3cccc4cccc(c34)C2=O)C(=O)c2ccccc2C)c1 | 20
COc1ccc2nccc([C@@H](O)CN3CCC(NC(=O)Cc4cc5ccccc5s4)CC3)c2c1 | 16
COCCNC(=O)c1ccc(OC2CCN(Cc3ccc(F)c(F)c3)CC2)c(Cl)c1 | 8
COc1ccc(CN2CCC(CNC(C)c3cccc4ccccc34)CC2)cc1.O=C(O)C(F)(F)F (centres undefined) | 58
O=C(Nc1ccc(C(=O)N2CCN(CCN3CCN(c4cccc(C(F)(F)F)c4)CC3)CC2)cc1)c1ccc(OC(F)(F)F)cc1 | 38
O=C(C=Cc1ccc(Cl)c(Cl)c1)NCCCCCN1CCCC(CCCNC(=O)/C=C/c2ccccc2)C1 (centres undefined) | 92
CC(C)C[C@@H](NC(=O)NC1CCC(CCN2C3CCC2CC(OC(=O)C(CO)c2ccccc2)C3)CC1)C(O)(c1ccccc1)c1ccccc1 (some centres undefined) | 21
Nc1nc(Nc2cccc(Cl)c2)ncc1C(=O)NCc1ccncc1 | 3
Cc1c(C)c2c(c(C)c1O)CC[C@@](C)(C(=O)N1CCC(CCN3CCC(c4c[nH]c5ccccc45)CC3)CC1)O2 | 37

Structure (SMILES) | Inhibition [%]
O=C(NC1CCN(c2ccnc3cc(Cl)ccc23)C1)c1ccc(C(F)(F)F)cc1.O=C(O)C(F)(F)F (centres undefined) | 37
COc1ccc2nccc(N3CCCN(CCNCc4ccc5c(n4)NC(=O)CS5)CC3)c2n1.Cl | 8
CS(=O)(=O)CCOCc1ccc(-c2ccc3ncnc(Nc4ccc(OCc5cccc(F)c5)c(Cl)c4)c3c2)o1 | 1
CN1CCN(c2nsc3ccc(-c4ccc(NC(=O)Nc5ccccc5)cc4)cc23)CC1.O=C(O)C(F)(F)F | 38
Cc1cnn(-c2cccc(C(=O)NC3CCC(CCN4CCc5ccc(C#N)cc5CC4)CC3)c2)c1.Cl (centres undefined) | 24
O=C(NC1CCN(CCC[C@]2(c3ccc(Cl)c(Cl)c3)CCCN(C(=O)c3ccccc3)C2)CC1)c1ccc(F)cc1 | 52
CCN(CC)CC(O)c1cc(-c2ccc(OC)cc2)nc2cc(Cl)ccc12.Cl (centres undefined) | 12
CC(C)C[C@H](NC(=O)c1cc(-c2ccc(C(C)(C)C)cc2)no1)C(=O)O.CC(C)C[C@H](NC(=O)c1conc1-c1ccc(C(C)(C)C)cc1)C(=O)O | 3
CC(C)[C@H](NC(=O)NC1CCC(CCN2C3CCC2CC(OC(=O)C(CO)c2ccccc2)C3)CC1)C(O)(c1ccccc1)c1ccccc1 (some centres undefined) | 17
O=C1C(c2ccccc2)=C(Nc2ccc([N+](=O)[O-])cc2)c2ccccc21 | 0
CCNc1cc(C(=O)N[C@@H](Cc2ccccc2)[C@H](O)CNC2CCC(C(C)(C)C)CC2)cc(N2CCCC2=O)c1 (some centres undefined) | 38
Cc1cc(N(C)CCN(C)C)nc(Nc2ccc(Cl)cc2)n1 | 0
CCc1cn2c3c(cc(C(=O)N[C@@H](Cc4ccccc4)[C@H](O)CNCc4ccc(C)cc4)cc13)N(C)S(=O)(=O)CC2.O=CO | 0
Cc1cccn2c(=O)c3cc(C(=O)NCCN4CCOCC4)c(=N)n(CCc4ccccc4)c3nc12 | 13
Cc1cccc(CCNC(=O)c2cc(Br)cc(N3CCN(c4ccncc4)CC3)c2)c1.O=C(O)C(F)(F)F | 48
COCn1ncc2cc(-c3cccc(NC(=O)c4csc(NC(C)=O)n4)c3)ccc21 | 0
COc1ccc(Cn2c(Nc3cccc(C(F)(F)F)c3)nc3cc(C(=O)NCCCN(C)C)ccc32)cc1Cl | 15
